# Test results from article PMC5540273 (PLoS ONE, 2017).
# Assays:
# Details in all cases: concentration: 1 μM,replicates: in singlicate; n = 1
# PCTK2 = tested on: T1, PCTK2
# T1 construct: gene CDK17
# PCTK3 = tested on: T2, PCTK3
# T2 construct: gene CDK18
# PDGFRA = tested on: PDGFRA
# PDGFRB = tested on: PDGFRB
# PDPK1 = tested on: PDPK1
# PFTAIRE2 = tested on: PFTAIRE2
# PFTK1 = tested on: T3, PFTK1
# T3 construct: gene CDK14
# PHKG1 = tested on: PHKG1
# PHKG2 = tested on: PHKG2
# PIK3C2B = tested on: PIK3C2B
# PIK3C2G = tested on: PIK3C2G
# PIK3CA = tested on: PIK3CA
# PIK3CB = tested on: PIK3CB
# PIK3CD = tested on: PIK3CD
# PIK3CG = tested on: PIK3CG
# PIK4CB = tested on: T4, PIK4CB
# T4 construct: gene PI4KB
# PIKFYVE = tested on: PIKFYVE
# PIM1 = tested on: PIM1
# PIM2 = tested on: PIM2
# PIM3 = tested on: PIM3
# 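Also: KINOMEscan kinase panel screen.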
SMILES,%Inh (PCTK2) [%],%Inh (PCTK3) [%],%Inh (PDGFRA) [%],%Inh (PDGFRB) [%],%Inh (PDPK1) [%],%Inh (PFTAIRE2) [%],%Inh (PFTK1) [%],%Inh (PHKG1) [%],%Inh (PHKG2) [%],%Inh (PIK3C2B) [%],%Inh (PIK3C2G) [%],%Inh (PIK3CA) [%],%Inh (PIK3CB) [%],%Inh (PIK3CD) [%],%Inh (PIK3CG) [%],%Inh (PIK4CB) [%],%Inh (PIKFYVE) [%],%Inh (PIM1) [%],%Inh (PIM2) [%],%Inh (PIM3) [%]
CCn1c(-c2nonc2N)nc2c(C#CC(C)(C)O)nc(OCCN)cc21.Cl.Cl [GSK902056],0,0,0,4,0,0,0,0,0,0,0,0,0,5,0,9,19,25,0,11
CC(C)Nc1cc(-c2ccc3c(N)n[nH]c3c2)nc(N)n1 [GSK2221681],0,10,1,5,,10,0,11,0,0,0,0,0,0,0,7,0,15,0,0
CN(C)CCOc1ccc(-c2cc(-c3c[nH]nc3-c3ccccn3)ccn2)cc1 [GW835314],7,2,29,20,15,19,1,47,0,0,5,0,11,2,0,36,0,13,0,0
Cl.Cl.NC[C@H](CC1CCCCC1)NC(=O)c1cc(Br)c(-c2ccnc3[nH]ccc23)s1 [GSK1581427],0,0,22,75,0,63,28,20,19,0,0,0,0,0,0,1,0,1,0,0
Cc1n[nH]c2ccc(-c3cc(OC[C@@H](N)Cc4ccccc4)cnc3-c3ccoc3)cc12.O=C(O)C(F)(F)F.O=C(O)C(F)(F)F [GSK507358],0,0,0,50,0,0,9,0,0,0,0,0,0,0,0,0,8,29,90,47
C[C@H]1Oc2cc(cnc2N)-c2c(nn(C)c2C#N)CN(C)C(=O)c2ccc(F)cc21,1,29,0,10,41,10,12,54,100,0,20,0,0,0,0,0,19,21,19,12
NC(=O)c1cc(-c2ccccc2)cc2c(C3CCNCC3)c[nH]c12 [GSK301362],0,0,0,67,0,21,17,17,0,0,0,0,0,6,2,0,0,17,0,7
Cl.Cl.NC[C@H](Cc1ccc(C(F)(F)F)cc1)NC(=O)c1cc(Br)c(-c2ccnc3[nH]ccc23)s1 [GSK1487252],0,0,28,54,0,5,0,0,0,0,61,0,0,0,0,0,12,35,0,0
C[C@@H]1CCN(C(=O)CC#N)C[C@@H]1N(C)c1ncnc2[nH]ccc12,0,8,0,,0,0,21,15,13,0,0,0,0,0,0,0,36,0,0,0
Cl.Cl.Nc1nc(-c2ccc3c(N)n[nH]c3c2)cc(N2CCCC(NC(=O)c3ccccc3)C2)n1 (stereo not shown) [GSK2286775],21,11,0,21,85,18,18,0,0,14,43,14,0,2,4,27,6,25,0,25
CCN(CC)CCCCNc1ncc2cc(-c3c(Cl)cccc3Cl)c(NC(=O)NC(C)(C)C)nc2n1,0,0,90.1,100,0,0,0,0,0,27,6,8,91.6,15,2,0,21,0,13,0
C[C@@H](Oc1cc(-c2cnn(C3CCNCC3)c2)cnc1N)c1c(Cl)ccc(F)c1Cl,4,6,23,0,14,1,0,24,7,10,8,14,18,0,9,3,5,0,0,3
Nc1nc(Nc2ccccc2)cc(-c2ccc3c(N)n[nH]c3c2)n1 [GSK2225749],0,0,4,2,,15,9,0,0,2,20,0,0,22,0,15,27,12,0,0
O=C(NCCCN1CCOC1=O)c1cnc(NCc2cc(Cl)ccc2Cl)nc1NC1CCCC1,0,13,0,30,28,0,7,0,13,4,8,0,2,0,0,12,36,9,16,10
